# Only a selection was taken, and hits are over-represented in it overall.
# ROS inducer: raises reactive oxygen species in U2OS cancer cells; U2OS ROS induction, H2DCF-DA fluorescence; ROS induction (% of piperlongumine), % at 10 µM; AID 624156; 46,000 compounds, 2% hits; in the data active = ROS induction above about 79%, passing the limit was not always enough;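 also: 0% = DMSO vehicle median and 100% = reference compound median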
# Active calls of the source: *.
SMILES,ROS inducer
C=CC[C@@]12N=C(c3ccc(OCCCO)cc3)O[C@@H]1c1ccccc1CN(C(=O)c1ccccc1)C2=O,23
C[C@H]1CN([C@@H](C)CO)C(=O)c2cc(NC(=O)Nc3cccc4ccccc34)ccc2O[C@@H]1CN(C)Cc1ccc2c(c1)OCO2,120*
C[C@H]1CN([C@@H](C)CO)C(=O)c2cc(NC(=O)Cc3ccccc3)ccc2O[C@H]1CN(C)C(=O)Nc1ccccc1,8
CCOc1cc(S(=O)(=O)NCc2ccco2)c(C)cc1C,-4
N#Cc1c(C(F)(F)F)cc(-c2cccs2)nc1SCC(=O)c1ccccc1,747*
C[C@H](CO)N1C[C@H](C)[C@H](CN(C)Cc2ccc(C(=O)O)cc2)Oc2ccc(NC(=O)Cc3cn(C)c4ccccc34)cc2C1=O,-5
COc1cc(Br)cc(/C=N/N(CCO)C2=NS(=O)(=O)c3ccccc32)c1OC,115*
FC(F)(F)c1cccc(-c2ccc(-c3nn4c(-c5ccco5)nnc4s3)o2)c1,-2
C[C@@H]1CN([C@H](C)CO)C(=O)c2cc(NC(=O)C3CC3)ccc2O[C@H]1CN(C)C(=O)Nc1ccc(C(F)(F)F)cc1,1
C[C@@H]1CN([C@H](C)CO)C(=O)c2cc(NC(=O)NC3CCCCC3)ccc2O[C@@H]1CN(C)Cc1ccc(C(F)(F)F)cc1,-7
COc1ccc(NC(=O)N(C)C[C@H]2Oc3ccc(NC(=O)Nc4c(C)noc4C)cc3C(=O)N([C@H](C)CO)C[C@H]2C)cc1,-3
C[C@@H]1CN([C@@H](C)CO)C(=O)c2cc(NC(=O)C3CC3)ccc2O[C@H]1CN(C)C(=O)Nc1ccc(C(F)(F)F)cc1,20
O=c1ccnc(SCc2ccc(Cl)cc2)[nH]1,49
C[C@H](CO)N1C[C@H](C)[C@H](CN(C)C)Oc2ccc(NC(=O)Nc3ccc(C(F)(F)F)cc3)cc2CC1=O,-17
C[C@@H]1CN([C@@H](C)CO)C(=O)c2cccc(NS(C)(=O)=O)c2O[C@@H]1CN(C)CC1CCCCC1,-1
C[C@H](CO)N1C[C@H](C)[C@@H](CN(C)C(=O)Nc2ccc3c(c2)OCO3)Oc2c(NS(=O)(=O)c3ccccc3)cccc2C1=O,-4
Cc1noc(C)c1NC(=O)Nc1ccc2c(c1)C(=O)N([C@@H](C)CO)C[C@@H](C)[C@@H](CN(C)Cc1ccc(C(=O)Nc3ccccc3N)cc1)O2,1
O=C(CN1C(=O)c2ccccc2S1(=O)=O)Nc1ccc(Cl)cc1,-9
C[C@H](CO)N1C[C@H](C)[C@H](CN(C)C(=O)Nc2ccc3c(c2)OCO3)Oc2c(NC(=O)Nc3cccc4ccccc34)cccc2C1=O,38
C[C@H](CO)N1C[C@H](C)[C@H](CN(C)Cc2ccc(C(F)(F)F)cc2)Oc2c(NC(=O)Nc3ccc4c(c3)OCO4)cccc2C1=O,13
O=C1N(CCS(=O)(=O)c2ccccc2)c2ccccc2[C@@H]2OC(c3ccc(OCCCO)cc3)=N[C@]12CCS(=O)(=O)c1ccccc1,74
C[C@@H]1CN([C@@H](C)CO)C(=O)c2cccc(NC(=O)Nc3ccc4c(c3)OCO4)c2O[C@@H]1CN(C)Cc1ccc(C(=O)Nc2ccccc2N)cc1,9
C[C@@H]1CN([C@@H](C)CO)C(=O)c2cccc(NS(=O)(=O)c3ccc(F)cc3)c2O[C@@H]1CN(C)C(=O)Nc1ccc(C(F)(F)F)cc1,9
CCCOC(=O)CSc1nc(N)c(C#N)c(-c2ccc(C)cc2)c1C#N,30
C[C@H](CO)N1C[C@H](C)[C@H](CN(C)Cc2ccccc2)Oc2c(NC(=O)Nc3ccc(F)cc3)cccc2C1=O,6
SMILES,ROS inducer
Cc1cc(C)c2c(n1)sc1c(=O)n(NC(=O)Nc3ccccc3)c(C)nc12,12
C[C@H]1CN([C@@H](C)CO)C(=O)c2cccc(NS(=O)(=O)c3ccccc3)c2O[C@H]1CN(C)Cc1ccncc1,-13
CCC(=O)N1c2ccccc2NC2=C(C(=O)CC(c3ccccc3)C2)C1c1ccccc1 (centres undefined),8
C[C@@H]1CN([C@@H](C)CO)C(=O)c2cc(NC(=O)C3CC3)ccc2O[C@@H]1CN(C)C(=O)Nc1ccc(C(F)(F)F)cc1,80*
COC(=O)c1ccc([C@H]2C(C#N)=C(N)C(C#N)(C#N)C3=CCC(C(C)(C)C)C[C@@H]32)cc1 (some centres undefined),226*
O=C(Nc1ccccc1SCCS(=O)(=O)c1ccc(Cl)cc1)c1ccccc1Cl,-11
Cc1noc(C)c1NC(=O)N(C)C[C@@H]1Oc2ccc(NC(=O)C3CCCCC3)cc2CC(=O)N([C@@H](C)CO)C[C@@H]1C,-7
O=C1N(CCS(=O)(=O)c2ccccc2)Cc2ccccc2[C@H]2OC(c3ccc(OCCCO)cc3)=N[C@@]12Cc1ccccc1,117*
C[C@@H]1CN([C@H](C)CO)C(=O)c2cc(NC(=O)CCCN(C)C)ccc2O[C@H]1CN(C)Cc1ccncc1,-8
COc1ccc(-c2cc(C(F)F)n3ncc(C(=O)Nc4cccc(NC(C)=O)c4)c3n2)cc1,155*
C[C@@H]1CN([C@@H](C)CO)C(=O)Cc2cc(NS(=O)(=O)c3cccs3)ccc2O[C@@H]1CN(C)CC1CC1,16
Cc1ccc(-n2c(=O)c(C#N)cc3c(=O)n4ccccc4nc32)cc1,-1
O=C1N(CCS(=O)(=O)c2ccccc2)Cc2ccccc2[C@@H]2OC(c3ccc(OCCCO)cc3)=N[C@]12Cc1ccccc1,387*
Cc1noc(C)c1NC(=O)N(C)C[C@H]1Oc2ccc(NC(=O)Cn3cnnn3)cc2C(=O)N([C@@H](C)CO)C[C@H]1C,7
CC(C)NC(=O)N(C)C[C@H]1Oc2ccc(NC(=O)Nc3ccc(F)cc3)cc2C(=O)N([C@@H](C)CO)C[C@H]1C,4
C[C@H](CO)N1C[C@H](C)[C@@H](CN(C)S(=O)(=O)c2ccc(F)cc2)Oc2c(NC(=O)c3ccc(-c4nccs4)cc3)cccc2C1=O,-2
O=C1CC(CS(=O)(=O)c2ccc(C(F)(F)F)cn2)=NN1c1ccccc1,-13
Cc1cccc(S(=O)(=O)N(C)C[C@H]2OCc3cn(nn3)CCCC(=O)N([C@@H](C)CO)C[C@@H]2C)c1,-9
C[C@H](CO)N1C[C@H](C)[C@@H](CN(C)S(=O)(=O)c2ccccc2)Oc2c(NC(=O)c3cnccn3)cccc2C1=O,4
Cc1cc(C)c2c(n1)sc1c(=O)n(Cc3ccccc3Cl)nnc12,81*
C[C@@H]1CN([C@H](C)CO)C(=O)c2cc(NC(=O)Cc3cn(C)c4ccccc34)ccc2O[C@H]1CN(C)Cc1ccc(C(=O)O)cc1,-13
C[C@@H]1CN([C@H](C)CO)C(=O)c2cccc(NC(=O)Nc3ccc4c(c3)OCO4)c2O[C@@H]1CN(C)Cc1ccc2c(c1)OCO2,0
C[C@@H]1CN([C@H](C)CO)C(=O)Cc2cc(NC(=O)Nc3ccc4c(c3)OCO4)ccc2O[C@H]1CN(C)C,-1
C[C@H]1CN([C@@H](C)CO)C(=O)c2cc(NC(=O)CCC(F)(F)F)ccc2O[C@@H]1CN(C)Cc1ccc(Oc2ccccc2)cc1,11
Cc1noc(C)c1NC(=O)Nc1ccc2c(c1)C(=O)N([C@H](C)CO)C[C@@H](C)[C@H](CN(C)C(=O)Nc1c(C)noc1C)O2,105*

# Assay outcomes (PubChem BioAssay)
